According to PubChem BioAssay AID1159580 (chemical genetic matrix, 2015):
Several values for one entry are separate records, joined by “and”; a condition that tells them apart may be missing. Identical values can stand only once. The whole screen tested about 5,500 compounds, of which about 2,000 (36%) were called active. Another 18% or so got no clear call; they are omitted. Cut-off read from the data, not from the text of the source: active = normalized growth mostly below about 0.91 (no sharp cut-off); inconclusive = no clear call, values can overlap the other calls; inactive = mostly above about 0.92. The list shows a part of the results.

Test: chemical genetic growth profiling, strain panel (AID 1159580);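 note: tested at 20 µM; growth read once vehicle control cultures reached saturation at 30 °C; 1 = growth at the plate median or of vehicle wells; lower values mean less growth of the strain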
Conditions: S. cerevisiae deletion strains, growth OD

Measured: normalized growth

O=C(O)c1cc(O)c(O)c(O)c1
inactive: locus YAL021C, strain ccr4, stronger effect = lower value 1.05 | locus YAL026C, strain drs2, stronger effect = lower value 1.03 | locus YAL030W, strain snc1, stronger effect = lower value 1.02 | locus YBL061C, strain skt5, stronger effect = lower value 1.03 | locus YBR009C, strain hhf1, stronger effect = lower value 1.02 | locus YBR021W, strain FUR4, stronger effect = lower value 1.03 | locus YBR023C, strain chs3, stronger effect = lower value 1.04 | locus YBR171W, strain sec66, stronger effect = lower value 1.03 | locus YBR229C, strain ROT2, stronger effect = lower value 1.03 | locus YBR231C, strain swc5, stronger effect = lower value 1.01 | locus YBR279W, strain paf1, stronger effect = lower value 1.02 | locus YCL011C, strain gbp2, stronger effect = lower value 1.02 | locus YCL016C, strain dcc1, stronger effect = lower value 1.04 | locus YCL029C, strain bik1, stronger effect = lower value 1.07 | locus YCL069W, strain vba3, stronger effect = lower value 1.01 | locus YCR088W, strain abp1, stronger effect = lower value 1.02 | locus YDL005C, strain med2, stronger effect = lower value 1.02 | locus YDL035C, strain GPR1, stronger effect = lower value 1.07 | locus YDL040C, strain nat1, stronger effect = lower value 1.02 | locus YDL074C, strain BRE1, stronger effect = lower value 1.14 | locus YDL101C, strain DUN1, stronger effect = lower value 1.03 | locus YDL185W, strain tfp1, stronger effect = lower value 1.03 | locus YDL192W, strain arf1, stronger effect = lower value 1.03 | locus YDR001C, strain nth1, stronger effect = lower value 1.01 | locus YDR069C, strain doa4, stronger effect = lower value 1.01 | locus YDR101C, strain arx1, stronger effect = lower value 0.996 | locus YDR137W, strain rgp1, stronger effect = lower value 1.13 | locus YDR150W, strain NUM1, stronger effect = lower value 1.03 | locus YDR159W, strain sac3, stronger effect = lower value 0.987 | locus YDR162C, strain NBP2, stronger effect = lower value 1.04 | locus YDR195W, strain ref2 0.996 | locus YDR297W, strain sur2, stronger effect = lower value 1.02 | locus YDR318W, strain mcm21, stronger effect = lower value 1.04 | locus YDR334W, strain swr1, stronger effect = lower value 1.04 | locus YDR335W, strain msn5, stronger effect = lower value 1.02 | locus YDR388W, stronger effect = lower value 1.02 | locus YDR392W, strain spt3, stronger effect = lower value 0.993 | locus YDR502C, strain sam2, stronger effect = lower value 1.04 | locus YEL003W, strain gim4, stronger effect = lower value 0.996 | locus YEL037C, strain rad23, stronger effect = lower value 1.02 | locus YEL061C, strain CIN8 (second series), stronger effect = lower value 1.02 | locus YEL061C, strain CIN8, stronger effect = lower value 1.03 | locus YER015W, strain faa2, stronger effect = lower value 1 | locus YER016W, strain bim1, stronger effect = lower value 1.04 | locus YER110C, stronger effect = lower value 1.02 | locus YER111C, strain swi4, stronger effect = lower value 1.02 | locus YER155C, strain BEM2 (second series), stronger effect = lower value 1.08 | locus YER155C, strain BEM2, stronger effect = lower value 1.03 | locus YER167W, strain BCK2, stronger effect = lower value 1.03 | locus YFR010W, strain ubp6, stronger effect = lower value 0.998 | locus YGL078C, strain dbp3, stronger effect = lower value 1.03 | locus YGL086W, strain mad1, stronger effect = lower value 1.03 | locus YGL167C, strain pmr1, stronger effect = lower value 1.02 | locus YGL173C, strain kem1, stronger effect = lower value 0.994 | locus YGL227W, strain vid30, stronger effect = lower value 1.02 | locus YGL240W, strain doc1, stronger effect = lower value 1.01 | locus YGL248W, strain PDE1, stronger effect = lower value 1.08 | locus YGL253W, strain hxk2, stronger effect = lower value 1.03 | locus YGR078C, strain PAC10, stronger effect = lower value 1.04 | locus YGR135W, strain pre9, stronger effect = lower value 1.07 | locus YGR252W, strain gcn5, stronger effect = lower value 1.07 | locus YHR013C, strain ard1, stronger effect = lower value 1.04 | locus YHR027C, strain rpn1, stronger effect = lower value 1.01 | locus YHR030C, strain SLT2, stronger effect = lower value 0.966 | locus YHR079C, strain IRE1 (second series), stronger effect = lower value 1.03 | locus YHR079C, strain IRE1, stronger effect = lower value 0.969 | locus YHR094C, strain hxt1, stronger effect = lower value 1.02 | locus YHR129C, strain ARP1, stronger effect = lower value 1.05 | locus YHR142W, strain chs7, stronger effect = lower value 1.03 | locus YHR200W, strain rpn10, stronger effect = lower value 1.02 | locus YIL066C, strain RNR3, stronger effect = lower value 1.05 | locus YIL073C, strain SPO22, stronger effect = lower value 1.23 | locus YIL125W, strain kgd1, stronger effect = lower value 1.02 | locus YIR030C, strain dcg1, stronger effect = lower value 1.05 | locus YJL092W, strain hpr5, stronger effect = lower value 1.03 | locus YJL095W, strain BCK1 (second series), stronger effect = lower value 1.03 | locus YJL095W, strain BCK1, stronger effect = lower value 1.12 and 0.981 | locus YJL115W, strain asf1, stronger effect = lower value 1.02 | locus YJL129C, strain trk1, stronger effect = lower value 1.08 | locus YJL134W, strain LCB3, stronger effect = lower value 1.03 | locus YJL154C, strain vps35, stronger effect = lower value 1.03 | locus YJL164C, strain tpk1, stronger effect = lower value 1.01 | locus YJL166W, strain qcr8, stronger effect = lower value 1.04 | locus YJL168C, strain set2, stronger effect = lower value 1.02 | locus YJL187C, strain SWE1 (second series), stronger effect = lower value 1.07
